According to PubChem BioAssay AID463213 (Sanford-Burnham Center for Chemical Genomics, 2010):
In all, about 7,400 compounds went through this assay and about 4,100 (55%) were called active.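 How the source made its calls: active means inhibition of yeast growth at or above a set limit in either of two repeat tests at 20 µM; inactive means the rest.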 The set was probably picked from earlier hits. A selection follows.

test: growth inhibitors of tim10-1 mutant yeast, confirmation, single concentration, luminescence, S. cerevisiae (AID 463213);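 further: tim10-1 mutant grown at permissive 25 °C to find synthetic lethal compounds; 0% = DMSO yeast wells and 100% = medium wells without yeast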; details: S. cerevisiae tim10-1 ts strain growth, BacTiter-Glo, 24 h; at 20 µM; active compounds read high

inhibition, active:
Cc1cc(Nc2ccccc2)n(C(=O)c2ccc(N)cc2)n1 39.9%
Cc1ccc(-c2ccc(/C=C(\C#N)C(N)=S)o2)c([N+](=O)[O-])c1 48.3%
CCCCC(O)(CCCC)C(=O)NN(C(=O)CCl)c1ccccc1 36.3%
CCN1CCN(C(c2cccnc2)c2cc(Cl)c3cccnc3c2O)CC1 (stereo unspecified) 34%
CCOC(=O)C(=Cc1ccccc1OC)C(=O)OCC 30.1%
Cc1oc2c(c1C(=O)N1CCOCC1)C(=O)c1ccccc1C2=O 27.7%
O=C(CSC(=S)N1CCOCC1)c1cc(Br)cc(Br)c1O 46%
S=c1[nH]nc(-c2cccnc2)n1/N=C/C(Cl)=C\c1ccccc1 33.9%
CS(=O)(=O)c1sc2nc(-c3ccccc3)cc(-c3ccccc3)c2c1N 33.8%
Nc1cc(OC(=O)c2ccccc2Br)nn1S(=O)(=O)c1ccccc1 33.8%
CCc1ccc(-c2cc(C(=O)NCc3ccco3)c3ccccc3n2)s1 32.3%
CN(c1ccccc1)S(=O)(=O)c1ccc(NC(=O)COc2ccccc2)cc1 34.2%
O=[N+]([O-])c1ccc2oc(-c3cccc(O)c3)nc2c1 49.8%
O=[N+]([O-])c1ccc2c(c1)Nc1nc3ccccc3nc1N2 70.2%
c1ccc(-c2nnc3n2NC(c2ccc4c(c2)OCO4)S3)cc1 (stereo unspecified) 34%
CN(C)CCCN(C(=O)c1ccc(S(=O)(=O)N2CCCc3ccccc32)cc1)c1nc2ccc(F)cc2s1 44.5%
O=C(Nc1cccc(Cl)c1)c1cncn1-c1ccc(F)cc1 33%
COc1ccc(NC(=O)c2cc3nc(-c4ccccc4)cc(C)n3n2)cc1OC 33.3%
O=C(NCc1ccco1)c1cccn2c(=O)c3c4c(sc3nc12)CCCC4 42.4%
O=C(Nc1ccccc1Cl)/C(Cl)=C(\Cl)S(=O)c1ccccc1 (stereo unspecified) 55%
CCCCCCCCn1c2c(c(=N)c3c1CCC3)CCCC2 30.4%
O=C(ON=C1CCN(S(=O)(=O)c2ccccc2)CC1)c1ccc(Cl)cc1 61%
O=C(c1ccccc1)N1CCC(CC2CC(c3ccc(Cl)cc3)=NO2)(C(=O)NCC2CCCCC2)CC1 (stereo unspecified) 34%
COc1ccc(S(=O)(=O)Nc2ccc(O)c(Sc3nc4ccccc4s3)c2)cc1 37%
C/C(=N/NC(=O)c1cc(Cl)ccc1O)C12CC3CC(CC(C3)C1)C2 34.1%
Clc1ccc(Nc2ccc3ccccc3n2)cc1 50.6%
CCCCCC1CCC(c2nnc(SCC(C)=O)o2)CC1 (stereo unspecified) 39.2%
CCOc1cccc(-c2nn3c(-c4ccccn4)nnc3s2)c1 39%
CCSC1=C(C#N)C(=O)n2c1cc1c2CCCC1 52.3%
O=C(/C(=C/c1cccc(Cl)c1)c1nc2ccccc2[nH]1)c1ccccc1 38.7%

inhibition, inactive:
C=CCNc1nc(Nc2ccc(Cl)cc2)nc(OC)n1 2.4%
Cc1cccc(C2c3[nH]c4ccccc4c3CCN2C(=O)c2cc(-c3cccn3C)n[nH]2)n1 (stereo unspecified) 14.3%
O=C(Cc1ncc(C(F)(F)F)cc1Cl)Nc1cccc(Br)c1 30.4%
C/C(=N\NC(=O)CNc1cccc2ccccc12)c1ccc(Br)s1 26.1%
Clc1ccc(C2CC(c3cccs3)n3ncnc3N2)cc1Cl (stereo unspecified) 18%
S=c1[nH]c2ccccc2c2ccccc12 7.95%
C/C(=N\NC(=S)NCc1ccccc1)C1CCCCC1 26.9%
O=C(Nc1cccc(F)c1)NC1CCCCCCC1 20.1%
O=C1/C(=C\c2ccccc2Cl)SC(=S)N1CCC(=O)N1CCCc2ccccc21 27.6%
CCOC(=O)C1=C(C)N=c2s/c(=C\C(=O)OC)c(=O)n2C1c1ccc(OC)cc1 (stereo unspecified) 24.7%
COc1ccc(NC(=S)N2N=CCC2c2ccccc2)cc1 (stereo unspecified) 16.2%
Cc1ccc(S(=O)(=O)NC(C(=O)N2CCOCCOCCOCCOCC2)c2ccccc2)cc1 (stereo unspecified) 0.85%
CCOc1ccc2nc(N3CCCN(C(=O)Nc4ccccc4C)CC3)c(C#N)cc2c1 26.7%
CSc1nnc2ccc(-c3ccc(C)cc3)nn12 24.9%
O=C(COc1ccccc1F)NNC(=O)c1ccc(N2CCCCC2)c([N+](=O)[O-])c1 25.8%
COc1ccc(OC)c2sc(NC(=O)C3COc4ccccc4O3)nc12 (stereo unspecified) 23.6%
Cc1ccc(C)c(N2CCN(C(=O)CCCCn3c(=O)[nH]c4ccccc4c3=O)CC2)c1 17.4%
Fc1ccc(N2CCN(Cc3cnc(Oc4ccc(Br)cc4)s3)CC2)cc1 28.4%
Cc1ccc2c(N)c(C(=O)c3ccccc3)sc2n1 29.6%
CC(C)Cn1c(N)c(C(=O)NCc2cccs2)c2nc3ccccc3nc21 22.4%
Cn1c(-c2sccc2OCc2cccc(C(F)(F)F)c2)n[nH]c1=S 25.1%
CCc1ccc(-c2cc3c(=O)n(CC(=O)NCCCN4CCN(Cc5ccccc5)CC4)nc(C)n3n2)cc1 -46.4%
C=CCCC(=O)Nc1nc(C)c(-c2csc(Nc3ccc(Cl)cc3)n2)s1 19.9%
Cc1ccc2c(c1)C1CN(C)CCC1N2S(=O)(=O)c1ccc(Oc2ccc([N+](=O)[O-])cc2)cc1 (stereo unspecified) 22.1%
COc1ccc(CCNCc2c(-c3ccccc3)n(C)c3ccccc23)cc1 19.6%
CCOc1cc(-c2conc2N)cc(OCC)c1OCC 20.5%
CN(C)C(=O)c1ccc2c(c1)C1C3CCC(C3)C1C(c1ccccc1)N2 (stereo unspecified) 25.9%
O=C1OC(/C=C/c2ccccc2)=NC/1=C/c1ccco1 3%
CCOC(=O)c1c(-c2ccccc2)oc2ccc(OCC(=O)NN)cc12 15.6%
CNC(=O)c1csc(Cc2c(Cl)sc3ccc(Cl)cc23)n1 20.5%
Cc1cc(Br)ccc1NC(=O)c1sc2ncn(CC(=O)N3CCN(c4ccccn4)CC3)c(=O)c2c1C -10.2%
